Bioassay records: PubChem BioAssay, The Scripps Research Institute Molecular Screening Center
Shown are actives, neighbours in structure and some others; about 2.3% of the full set was active somewhere.
M1 ag – activates human CHRM1 receptor. CHO-K1 hM1, Fluo-8 calcium fluorescence, agonist mode; 0% DMSO, 100% acetylcholine EC100. activation, % at 3 µM. 360,000 tested, 0.33% active;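 active = activation above the run's mean compound activation plus 3 SD, cut at about 16% in these data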;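 also: peak over basal fluorescence ratio within a 140 s kinetic read after compound addition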
Target sequence (P11229 whole entry, looked up): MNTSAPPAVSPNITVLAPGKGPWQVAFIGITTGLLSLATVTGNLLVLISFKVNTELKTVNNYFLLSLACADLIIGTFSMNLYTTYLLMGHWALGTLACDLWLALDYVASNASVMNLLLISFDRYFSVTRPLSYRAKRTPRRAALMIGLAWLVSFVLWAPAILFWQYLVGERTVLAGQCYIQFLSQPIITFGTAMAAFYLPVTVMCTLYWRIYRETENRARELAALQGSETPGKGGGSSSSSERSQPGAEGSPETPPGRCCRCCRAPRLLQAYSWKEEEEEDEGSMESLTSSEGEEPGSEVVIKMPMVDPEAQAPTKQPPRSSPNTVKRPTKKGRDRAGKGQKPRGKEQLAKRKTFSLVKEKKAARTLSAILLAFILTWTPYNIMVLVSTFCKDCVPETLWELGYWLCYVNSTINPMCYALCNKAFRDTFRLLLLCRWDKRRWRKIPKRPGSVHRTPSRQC
M1 ag parental – counter-screen for M1 agonists: effect in parental CHO-K1 cells. 360,000 tested, 0.48% active. Fluo-8 calcium fluorescence; scaled to maximal ATP response, vehicle zero. activation, % at 3 µM; in the data active = activation above about 15%;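 also: untransfected CHO-K1 host cells lacking M1 receptor as counterscreen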
CHRM1 antagonist – human CHRM1 antagonism; AID 588852; inhibition, % at 3 µM; CHO-K1 hM1, Fluo-8 calcium fluorescence, ACh EC80 antagonist; 360,000 tested, 1.3% active; P11229;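 active = percent inhibition above its own plate's cutoff, namely the mean of that plate's compound wells plus 3 SD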;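 also: peak over basal fluorescence ratio during 140 s after agonist addition; 0% = ACh EC80 plus DMSO and 100% = DMSO alone without agonist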
M1 PAM – positive allosteric modulators of human M1 muscarinic receptor; CHO-K1 hM1, Fluo-8 calcium fluorescence, ACh EC20; 0% = ACh EC20, 100% = maximal ACh; activation, % at 3 µM; 360,000 tested, 0.088% active; in the data active = activation above about 19%, passing the limit was not always enough
CHO-K1 Ca antag – counter-screen for M1 antagonists: effect in parental CHO-K1 cells; inhibition, % at 3 µM; 360,000 tested, 0.6% active; ATP-induced calcium, Fluo-8 fluorescence;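 active = inhibition above a per-plate cutoff, the plate's mean sample inhibition plus 3 SD, cut at about 24% in these data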;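 also: 0% = DMSO plus EC80 ATP and 100% = DMSO alone without ATP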
M1 PAM parental – nonselective activator or artifact in parental CHO-K1 calcium assay; activation, % at 3 µM; 360,000 tested, 0.02% active; ATP EC20, Fluo-8 calcium fluorescence; 0% at ATP EC20, 100% at ATP max; AID 602247;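 active = activation above the run cutoff, the mean activation of all test compounds plus 3 SD, cut at about 40% in these data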;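 also: peak over basal fluorescence ratio in a 140 s read after ATP addition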
* hit, by the source's call; . = no result shown.

SMILES	M1 ag	M1 ag parental	CHRM1 antagonist	M1 PAM	CHO-K1 Ca antag	M1 PAM parental
CN(C)CCOCCOc1ccc(Cl)cc1C(C)(C)C	-5	4	27	-7	-16	9
O=C(CN1CCCCC1)NN(Cc1ccccc1)c1ccccc1	-13	1	61*	-34	0	10
CCOc1cc(S(=O)(=O)NCCCN2CCOCC2)c(C)cc1C	-7	0	25	-7	1	-11
COC(=O)c1ccc(CN2CCC(CO)(Cc3ccccc3Cl)CC2)cc1	19*	1	52*	-5	12	5
COc1cc(/C=C/C(=O)OCC(=O)c2c(N)n(C)c(=O)n(C)c2=O)ccc1OCC#N	-4	1	0	5	-12	8
CCOc1ccc(C(=O)NC2CC3CCCC(C2)N3CC(C)C)cc1 (stereo not given)	-6	0	40*	-14	0	-15
CCCN1C(=O)/C(=C/c2c(N3CCNC(=O)C3CC(=O)OCC)nc3c(C)cccn3c2=O)SC1=S (stereo not given)	13	10	39*	-17	10	-5
Cc1ccc(NC(=O)N(C2=NCC(C)S2)c2ccccc2)cc1 (stereo not given)	-6	1	8	-8	-7	6
CCOC(=O)C1CCCN(CCC(=O)Nc2cccc(Cl)c2C)C1 (stereo not given)	22*	1	24	-16	-6	5
CCC(=O)N1CCC1(C)C(=O)NCc1ccccc1SC (stereo not given)	-1	0	-18	13	-8	21
COC(=O)c1ccc(OCC(=O)c2ccccc2)cc1	-3	1	12	-8	-13	12
CC1(C)CC(=O)C(C=NCCN2CCN(CCCCS(=O)(=O)O)CC2)=C(O)C1	-3	0	4	2	25*	-8
CCN(CC)c1ccc(C2C(C(=O)OC)=C(C)NC(C)=C2C(=O)OC)cc1	-7	0	37*	-26	4	-4
CCN1C(=C(C#N)C#N)C=Cc2cc(C)ccc21	-9	1	9	-9	-2	9
COc1ccc(-c2nc(CS(=O)CC(=O)N3CCOCC3)c(C)o2)cc1OC (stereo not given)	0	0	-18	17	-5	11
CC(C)CCN1CCN(Cc2cccc(-n3cccn3)c2)CC1CCO (stereo not given)	-7	0	0	-2	4	-9
CCOC(=O)C1(Cc2cccc(OC)c2)CCN(C/C=C/c2ccccc2)CC1	-5	5	10	-8	0	-1
Cc1ccc(O)c(C(=O)c2cc(C#N)c(=O)n(-c3nccs3)c2)c1	22*	40*	21	-6	19	-15
CCNC(=O)C1CCCN(C(=O)c2ccc(C#N)cc2)CC1 (stereo not given)	-2	0	-12	6	-2	18
Nc1nonc1-n1nnc(C(=O)N/N=C/c2ccc(F)cc2)c1-c1ccc2c(c1)OCO2	2	1	-8	4	-19	4
CCC1CCCCN1S(=O)(=O)c1ccc(S(=O)(=O)N(Cc2ccccn2)CC2CCCO2)cc1 (stereo not given)	-12	3	9	-17	-8	13
OC1(CC#CCN2CCCCC2)c2ccccc2-c2ccccc21	-7	1	55*	-27	-11	22
CC(=O)Nc1ccc(NC(=O)C(C)OC(=O)CCC2CCCC2)cc1 (stereo not given)	2	0	-6	7	24*	18
CCN(CC)c1ccc(/C=N/n2c(-c3ccccc3Br)n[nH]c2=S)cc1	-7	3	81*	-26	16	-22
COc1ccc(C(=O)COC(=O)CCCC(=O)NC2CCCCC2)cc1	-2	1	-2	2	-2	0
SMILES	M1 ag	M1 ag parental	CHRM1 antagonist	M1 PAM	CHO-K1 Ca antag	M1 PAM parental
O=c1[nH]c2ccccc2n1CCCN1CCCCC1	21*	0	10	-15	-15	15
Nc1c(C(=O)NCCN2CCOCC2)c2nc3ccccc3nc2n1-c1cccc(F)c1	-4	2	6	0	-5	15
O=c1[nH]c2cc(Cl)c(Br)cc2o1	4	16*	-7	3	-3	15
Cn1c(COc2ccccc2O)[n+](C)c2ccccc21	-11	0	-12	3	-7	14
COc1cccc(CN2CCC(C(=O)NC(C)c3cccc4ccccc34)CC2)c1 (stereo not given)	5	5	1	1	6	-4
COc1cc(C(=S)N2CCOCC2)ccc1OC(=O)c1ccc(Br)cc1	1	12	47*	-18	28*	7
COCCCN1CC(=O)N2C(c3ccccc3)c3[nH]c4ccccc4c3C[C@H]2C1=O (stereo not given in full)	-8	1	-9	3	-11	-10
CN(C)Cc1ccccc1C(O)(c1ccccc1)c1ccccc1	-8	1	30	-23	-22	3
CSc1ccc(C(=O)N2CCc3ccc(NC(=O)c4ccccn4)cc3C2)cc1	-4	6	9	-7	7	-21
NNC(=O)c1ccc(CSc2cccc3cccnc23)cc1	29*	1	0	11	-21	12
Cc1c(-c2ccccc2)sc(N)c1C(=O)N1CCOCC1	-3	0	-17	4	-18	22
CCOC(=O)Cc1csc(NC(=O)CCCCCN2C(=O)c3ccccc3C2=O)n1	-5	5	6	-3	3	0
O=C1OC(N2C(=O)CC[C@H]2C(=O)Nc2ccc3c(c2)OCO3)c2ccccc21 (stereo not given in full)	2	1	-13	9	0	15
O=C(C1COc2ccccc2O1)N1CCN(c2ccccc2)CC1 (stereo not given)	0	1	-17	-1	53*	5
Cc1ccc(S(=O)(=O)N2CCC(C(=O)N/N=C/c3ccncc3)CC2)cc1	-4	-1	-2	2	24*	-8
COc1ccc(C(=O)NC(=S)Nc2ccc(CN3CCOCC3)cc2)cc1Cl	1	13	11	-12	0	2
Cc1cc(C)cc(NC(=O)C(=S)NCc2ccccc2)c1	-3	1	16	-6	-8	-7
Cn1c(CCN2CCCCC2)nc2cc(NC(=O)NC3CCCCC3)ccc21	-5	0	12	-10	-21	18
Cc1cccc(NC(=O)C2(c3ccc([N+](=O)[O-])cc3)CCCC2)c1	4	19*	12	-5	3	8
O=[N+]([O-])c1nn(-c2ccc3c(c2)OCCO3)n(O)c1=NC1CCN(Cc2ccccc2)CC1	-9	0	47*	-25	16	-8
O=c1c2cc([N+](=O)[O-])ccc2nc2n1CCCC2	-5	1	5	3	-6	7
CN(C)C(CNC(=O)CN1C(=O)NC2(CCCC2)C1=O)c1ccccc1 (stereo not given)	-8	1	48*	-22	-4	9
